The values below come from PubChem BioAssay (Tox21).

Records with an inconclusive call do not appear. The source made the active and inactive calls. Unless noted, calls come from the whole dose curve; as a rule, active = well fitted curve in the direction sought with a large enough effect in the repeat runs; inconclusive = weak or mixed curves; inactive = no such curve, though single readings can be large; an effect the other way counts as inactive or inconclusive.

Test [1] in a line: qHTS assay for small molecule agonists of the p53 signaling pathway (AID 651631; calls by dose curve; note: nearly all actives have a fitted effect of over 15% in size). The procedure, abridged:
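Read-out is beta-lactamase FRET fluorescence measured 2 h after substrate addition at room temperature, in HCT-116 cells with a p53 response element-driven reporter exposed to compounds for 16 h at 37 °C.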

The nature of test [2]: qHTS assay for small molecules that induce genotoxicity in human embryonic kidney cells expressing luciferase-tagged ATAD5 (AID 651632). Note: nearly all actives have a fitted effect of over 15% in size. The procedure, abridged:
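Quantitative HTS in HEK293T expressing luciferase-tagged ATAD5, whose levels rise upon DNA damage. Exposure ran 16 hr at 37C and 5% CO2, with luminescence read 30 min after Amplite addition at room temperature.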
Background: In qHTS, concentration-response curves come from the screen itself.

Test [3] is described as follows: qHTS assay for small molecule agonists of the p53 signaling pathway - cell viability (AID 651633; calls by dose curve;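 note: p53RE-bla HCT reporter cells with a stable beta-lactamase p53 reporter; series mostly up to about 83 µM; nearly all actives have a fitted effect of over 30% in size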). An outline of the steps:
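Viability counter-read: CellTiter-Glo luminescence (30 min, room temperature) in the same p53RE-bla plates. These plates had been exposed to compounds for 16 h at 37 C.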

Test [4] can be described thus: qHTS assay for small molecules that induce genotoxicity in human embryonic kidney cells expressing luciferase-tagged ATAD5 - cell viability (AID 651634; calls by dose curve; note: nearly all actives have a fitted effect of over 25% in size). An outline of the steps: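 After 15.5 hr incubation with compound at 37C, 5% CO2, HEK293T ATAD5-luciferase cells received CellTiter-Fluor reagent; fluorescence intensity was quantified following 30 min at 37C.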
Test [5] in a line: qHTS assay for small molecule disruptors of the mitochondrial membrane potential - cell viability (AID 720634; calls by dose curve;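 note: human HepG2 liver cancer cells; series mostly up to about 83 µM; nearly all actives have a fitted effect of over 20% in size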). An outline of the steps:
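ATP-based luminescent viability readout (CellTiter-Glo, 30 min, room temperature) in HepG2 cells multiplexed with the m-MPI membrane potential dye; compound exposure lasted 1 hr at 37 C.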

The nature of test [6]: qHTS assay for small molecule disruptors of the mitochondrial membrane potential (AID 720635). Note: potency is the fitted concentration of half-maximal effect. An outline of the steps:
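Mitochondrial membrane potential tracked with Mito-MPS dye, red aggregates (ex 540/em 590 nm) against green monomers (ex 490/em 535 nm). Compound treatment 1 hr at 37C, dye 30 min in HepG2.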

Test [7] is described as follows: qHTS assay to test for compound auto fluorescence at 590 nm (red) in HepG2 cells (AID 720674). An outline of the steps: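 We screened compounds on adherent HepG2 cells, incubating them for an hour at 37 C in 5% CO2 before reading emission at 590 nm under 540 nm excitation; values reflect equivalence to Rose Bengal sodium fluorescence.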
A short description of test [8]: qHTS assay to test for compound auto fluorescence at 535 nm (green) in HepG2 cells (AID 720675).
Test [9] is described as follows: qHTS assay to test for compound auto fluorescence at 460 nm (blue) in HEK293 cells (AID 720678). The procedure, abridged: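 After cell attachment (4-5 hr, 37C), compounds were pinned onto HEK293 monolayers in 10% dialyzed FBS medium. The blue channel (405/460 nm) was read following overnight culture. Equivalency was calculated against triamterene.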
The nature of test [10]: qHTS assay to test for compound auto fluorescence at 590 nm (red) in HEK293 cells (AID 720679). The procedure, abridged:
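Plates of HEK293 cells (10% dialyzed FBS) are treated with 23 nL compound or DMSO vehicle after a 4-5 hr attachment period, incubated overnight at 37C, and read for red fluorescence at 540/590nm.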

Test [11] is described as follows: qHTS assay to test for compound auto fluorescence at 535 nm (green) in HEK293 cells (AID 720680).
Test [12] in a line: qHTS assay to test for compound auto fluorescence at 460 nm (blue) in HEK293 cell free culture (AID 720681). An outline of the steps: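 Blue fluorescence (Ex 405/Em 460 nm, triamterene-equivalent) was read immediately after pin transfer of compound or DMSO into medium (DMEM, 10% FBS) without cells.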
A short description of test [13]: qHTS assay to test for compound auto fluorescence at 535 nm (green) in HEK293 cell free culture (AID 720682). The procedure, abridged: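 Fluorescein serves as the green reference fluorophore; each compound's intrinsic emission at 535 nm (excitation 485 nm) is reported as an equivalent amount of that dye, measured in serum-containing DMEM without cells.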
Test [14] in a line: qHTS assay to test for compound auto fluorescence at 590 nm (red) in HEK293 cell free culture (AID 720683). The procedure, abridged: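 Red-channel autofluorescence of compounds in culture medium (DMEM, 10% FBS), no cells, measured at 540/590 nm. Rose Bengal sodium is the reference fluorophore for equivalence.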
Test [15] can be described thus: qHTS assay to test for compound auto fluorescence at 590 nm (red) in HepG2 cell free culture (AID 720684). The procedure, abridged: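 Cell-free; medium MEM + 10% FBS; compound or DMSO added by pintool; read Ex 540/Em 590 nm; Rose Bengal sodium as red reference fluorophore.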
Test [16] in a line: qHTS assay to test for compound auto fluorescence at 460 nm (blue) in HepG2 cell free culture (AID 720685). The procedure, abridged: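 Cell-free plates of MEM plus 10% FBS received 23 nL compound or DMSO vehicle; blue-channel (405/460 nm) intensity scored against triamterene as reference fluorophore.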
Test [17] in a line: qHTS assay to test for compound auto fluorescence at 535 nm (green) in HepG2 cell free culture (AID 720686).
Test [18] can be described thus: qHTS assay to test for compound auto fluorescence at 460 nm (blue) in HepG2 cells (AID 720687). An outline of the steps: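 Blue-channel autofluorescence (Ex/Em 405/460 nm, triamterene-equivalent) was measured after 1 hr compound exposure at 37 C, 5% CO2. Cells were HepG2, plated overnight at 37 C in MEM plus 10% FBS.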
Test [19] concerns the target Glucocorticoid receptor (Homo sapiens) (UniProt P04150). As to the kind of experiment: qHTS assay to identify small molecule agonists of the glucocorticoid receptor (GR) signaling pathway (AID 720691; active = well fitted activation curve with a large enough effect in the signal ratio in the repeat runs, not every such curve was filed as active; the % refers to the signal ratio). The procedure, abridged: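 Cells: GR-bla HeLa, endogenous GR with stably integrated GRE-beta-lactamase reporter. Treatment 18 h, 37 C, compounds delivered in DMSO. Detection via LiveBLAzer B/G FRET substrate, 2 h RT, fluorescence intensity.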

Test [20] has the same target. The test is described as follows: qHTS assay to identify small molecule antagonists of the glucocorticoid receptor (GR) signaling pathway (AID 720692; active = well fitted inhibition curve with a large enough effect in the signal ratio in the repeat runs, not every such curve was filed as active; the % refers to the signal ratio). The procedure, abridged: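 Quantitative HTS in antagonist format: HeLa cells expressing endogenous GR and a stably integrated GRE-bla reporter, stimulated with 5 nM dexamethasone (final) alongside test compounds for 18 h.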

Glucocorticoid receptor (Homo sapiens), sequence (P04150 whole entry, looked up): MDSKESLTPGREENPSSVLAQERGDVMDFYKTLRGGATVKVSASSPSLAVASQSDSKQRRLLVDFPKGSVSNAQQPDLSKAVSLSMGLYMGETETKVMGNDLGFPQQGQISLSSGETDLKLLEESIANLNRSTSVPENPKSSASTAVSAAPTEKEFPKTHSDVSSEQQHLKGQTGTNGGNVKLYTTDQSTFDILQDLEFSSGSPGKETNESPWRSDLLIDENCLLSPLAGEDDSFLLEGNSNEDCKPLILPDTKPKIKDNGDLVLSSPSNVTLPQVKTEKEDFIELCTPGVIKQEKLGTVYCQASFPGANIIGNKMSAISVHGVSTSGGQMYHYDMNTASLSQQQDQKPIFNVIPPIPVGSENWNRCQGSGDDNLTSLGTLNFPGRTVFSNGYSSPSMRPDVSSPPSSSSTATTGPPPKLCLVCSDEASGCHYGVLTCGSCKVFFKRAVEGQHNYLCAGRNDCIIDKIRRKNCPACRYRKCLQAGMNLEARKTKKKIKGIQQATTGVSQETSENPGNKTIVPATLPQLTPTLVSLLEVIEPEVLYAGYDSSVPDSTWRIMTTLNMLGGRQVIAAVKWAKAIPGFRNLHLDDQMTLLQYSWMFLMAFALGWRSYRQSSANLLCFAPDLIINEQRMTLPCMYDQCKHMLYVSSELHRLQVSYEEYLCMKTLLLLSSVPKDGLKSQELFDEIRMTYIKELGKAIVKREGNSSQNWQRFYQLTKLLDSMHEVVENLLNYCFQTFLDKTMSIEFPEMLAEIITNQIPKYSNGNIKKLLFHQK

As for `CCCBr`, the Potency entry in [1], in [2], in test [3], in test [4], in test [5] and in test [6] was “inactive” throughout. Besides, the Potency result in test [19] and in test [20] was “inactive” in each case. For the same molecule, the outcome in [7], in test [8], in [9], in test [10], in [11] and in test [12] was inactive. In addition, the molecule was classed as inactive in test [13], in test [14], in test [15], in test [16], in test [17] and in test [18].
On to `CC(C)(C#N)C(C)(C)C#N`, for which the Potency result in [1], in test [2], in test [3], in test [4], in [5] and in [6] was “inactive” throughout. Also, the call in [7], in [8], in test [10], in [11], in [12] and in [13] was inactive. Also, the molecule was classed as inactive in test [14], in test [15], in test [16] and in test [18].
Consider `CCCCCCCCCCCCN(C)C`, for which the Potency result in test [1], in test [2], in test [3], in test [4], in test [5] and in test [6] was “inactive” in each case. In addition, the Potency entry in test [19] and in [20] was “inactive” each time. In addition, the molecule was classed as inactive in test [7], in test [8], in test [9], in [10], in test [11] and in test [12]. Further, the call in [13], in test [14], in test [15], in test [16], in test [17] and in test [18] was inactive.
Turning to `CCCCCCCCP(=O)(O)O`, the Potency result in test [1], in [2], in test [3], in test [4], in [5] and in test [6] was “inactive” in each case. For the same molecule, the Potency entry in test [19] and in [20] was “inactive” each time. In addition, the result in test [7], in test [8], in [10], in test [11], in [12] and in [13] was inactive. For the same molecule, the outcome in test [14], in test [15], in test [16] and in [18] was inactive.
Turning to `CC(C)(C)NCC(O)c1cc(Cl)c(N)c(C(F)(F)F)c1` (configuration not stated), the Potency entry in test [1], in test [2], in test [3], in test [4], in [5] and in test [6] was “inactive” in each case. Moreover, the Potency result in [19] and in test [20] was “inactive” in each case. Moreover, the call in test [7], in test [8], in test [9], in [10], in test [11] and in test [12] was inactive. Moreover, the result in test [13], in test [14], in test [15], in test [16], in test [17] and in [18] was inactive.
Take `CCCN(CCC)c1c([N+](=O)[O-])cc(C(C)C)cc1[N+](=O)[O-]`: the Potency entry in [1], in test [2], in test [3], in [4] and in test [5] was “inactive” throughout. Moreover, the Potency in test [6] was 12.2 µM (active). The molecule was called inactive in [7], in test [8], in [10], in test [11], in test [12] and in test [13]. Besides, the call in test [14], in [15], in [16] and in [18] was inactive.
On to `COc1ccc2c(c1OC)C(=O)O[C@H]2[C@@H]1c2cc3c(cc2CCN1C)OCO3`, for which the Potency entry in [1], in test [2], in [3], in test [4], in [5] and in [6] was “inactive” throughout. Besides, the outcome in test [7], in test [8], in test [9], in [10], in [11] and in [13] was inactive. Moreover, the outcome in [14], in test [15], in [16], in [17] and in test [18] was inactive.
